Holding throughout (experiment): NCI-60 one-dose screen, 48 h (100 = growth as untreated, 0 = no growth, -100 = all killed)
What all share (settings): 10 µM unless noted

The test system of assay [1] is T-47D breast.
In assay [2] the test system is BT-549 breast.
Assay [3] concerns MDA-MB-435 melanoma.
For assay [4], the system named is MCF7 breast.
Assay [5] has as its system HCT-116 colon.
Assay [6] deals with HCC-2998 colon.
In assay [7] the test system is KM12 colon.
In assay [8] the test system is SW-620 colon.

The results in this text go back to PubChem BioAssay (NCI).

About 83,000 compounds went through this panel and 20% of them were active in at least one assay; those are over-represented in the sample as a whole.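 Interpretation: 100, growth as untreated; towards 0, rising growth inhibition; 0, no net growth; 0 to -100, cell death. Compounds scoring below 10 were considered active.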 Unmarked numbers belong to inactive results. Activity calls are given as the source filed them.

`COc1ccc(/C=C2\COc3ccc(-c4ccccc4)cc3C2=O)cc1O`: the growth in assay [1] was 6.79% (active); in assay [2], 2.18% (active); in assay [3] it was 5.12% (active); in assay [4], 0.878% (active); in assay [5], -5.06% (active); in assay [6], 43.1%. The growth in assay [7] was 2.07% (active).

`CC(C)CN(C(=O)c1ccc(Cl)cc1)c1c(N)n(CC(C)C)c(=O)[nH]c1=O`: the growth in assay [1] was 105%; in assay [3] it was 112%; in assay [8], 100%; in assay [4] it was 95%; in assay [5] it was 96.2%; in assay [6] it was 106%. Further, the growth in assay [7] was 102%.

`CN1CCCC1=Nc1ccccc1`: the growth in assay [1] is 106%; in assay [2], 130%; in assay [8], 112%; in assay [4], 97.2%; in assay [5], 114%; in assay [6], 110%. Moreover, the growth in assay [7] was 114%.

Regarding `Cn1/c(=N/NC(N)=S)ccc2ccccc21`, the growth in assay [1] was 52.9%; in assay [2], 100%; in assay [3], 99.8%; in assay [5], 7.01% (active); in assay [6], 112%; in assay [7], 103%.

Regarding `O=C1NC(=S)NC(=O)C1=Cc1cccc(C=C2C(=O)NC(=S)NC2=O)c1`, the growth is 97.7% in assay [1]; 87.5% in assay [2]; 108% in assay [3]; -76% (active) in assay [5]; 107% in assay [6]; 107% in assay [7].

`CC(=O)c1cc2c(N)c(C(=O)Nc3cncc4ccccc34)sc2nc1C`: the growth in assay [1] was 93.8%; in assay [2] it was 105%; in assay [3], 43.6%; in assay [4], 91.6%; in assay [5], 101%; in assay [6], 106%. Besides, in assay [7], the growth was 94.3%.

As to `CCCC1C(C(=O)OCC)=C(N)Oc2cc(O)ccc21` (centres undefined), the growth was 88.8% in assay [1]; 94% in assay [2]; 90.6% in assay [3]; 103% in assay [4]; 88.3% in assay [5]; 105% in assay [6]. Besides, the growth in assay [7] is 98.2%.

Regarding `O=C(O)C(/C=C/c1ccco1)=N\Nc1nc(-c2ccc(Cl)cc2)cs1`, the growth in assay [1] is 66.6%; in assay [2], 63.8%; in assay [3], 45.7%; in assay [4], 71.9%; in assay [5], 26.3%; in assay [6], 49%. Further, in assay [7], the growth was 62.2%.

Regarding `CC(C)NC(=O)N1C(=O)CCC1NNC(=O)c1ccc([N+](=O)[O-])cc1` (centres undefined), the growth in assay [1] was 94.9%; in assay [2] it was 102%; in assay [3] it was 98.6%; in assay [4] it was 97.8%; in assay [5], 95.7%; in assay [7], 102%.

As for `COc1cc2c(cc1[N+](=O)[O-])-c1ccc([N+](=O)[O-])cc1/C2=N/NC(N)=S`, the growth in assay [1] was 57.4%; in assay [2], 61.6%; in assay [8], 40.6%; in assay [4], 22.5%; in assay [5], 33.8%; in assay [6], 72.8%. For the same compound, in assay [7], the growth is 70.5%.

For the compound `COc1cc2c(cc1[N+](=O)[O-])-c1ccc([N+](=O)[O-])cc1/C2=N\O`, the growth was 91.1% in assay [1]; 73.1% in assay [2]; 75.2% in assay [8]; 58% in assay [4]; 71.8% in assay [5]; 106% in assay [6]. For the same compound, the growth in assay [7] is 95.1%.

`Nc1cc(N)c2cccnc2c1O`: the growth in assay [1] is 93.4%; in assay [2], 90.3%; in assay [3], -83.9% (active); in assay [4], 46.3%; in assay [5] it was 51.7%; in assay [6], 77.1%. Moreover, the growth in assay [7] was 81.6%.

Take `Cc1[nH]c(C(=O)Nc2ccccc2OCc2cccc(C(=O)NCCN)c2)c(Cl)c1Cl`: the growth in assay [1] is 46.5%; in assay [2], 97.2%; in assay [3], 69.1%; in assay [4] it was 14.7%; in assay [5], 7.52% (active); in assay [6] it was 84.4%. Besides, the growth in assay [7] was 64.1%.

In the case of `O=S(=O)(O)c1cc(O)c2c(N=Nc3ccc(Nc4ccccc4)c4c(S(=O)(=O)O)cccc34)cc(S(=O)(=O)O)cc2c1`, the growth was 100% in assay [1]; 100% in assay [2]; 115% in assay [3]; 105% in assay [4]; 105% in assay [5]; 102% in assay [6]. Besides, the growth in assay [7] was 101%.

`O=S(=O)(c1cccc(NC2=Nc3cccc4cccc2c34)c1)N1CCCC1`: the growth is 44.5% in assay [1]; 48% in assay [2]; 29.3% in assay [3]; 51.4% in assay [4]; 62.8% in assay [5]; 71.7% in assay [7].

In the case of `CC(C)(C)OC(=O)N1C/C(=C\c2ccoc2)C(=O)/C(=C/c2ccoc2)C1`, the growth in assay [1] is 82.4%; in assay [2], 102%; in assay [3], 98.2%; in assay [4], 20.5%; in assay [5] it was 21.7%; in assay [6] it was 98.9%. Moreover, the growth in assay [7] is 88.8%.

For the compound `COc1ccc(CNCCN2C(=O)c3ccc4c5c(ccc(c35)C2=O)C(=O)N(CCNCc2ccc(OC)cc2)C4=O)cc1`, the growth in assay [1] was -19% (active); in assay [3] it was -71.4% (active); in assay [8] it was -88% (active); in assay [4] it was -79.2% (active); in assay [5] it was -72.4% (active); in assay [6], -92.3% (active). Moreover, the growth in assay [7] is -81.8% (active).

Turning to `CS(=O)(=O)c1ccc(-c2cc(-c3nnc(SCC(=O)Nc4ccc(C(=O)/C=C/c5ccc(Cl)cc5)cc4)n3-c3ccccc3)c3ccccc3n2)cc1`, the growth is 87% in assay [1]; 108% in assay [2]; 101% in assay [3]; 92.5% in assay [4]; 92.7% in assay [5]; 106% in assay [6]. In addition, the growth in assay [7] was 96.8%.

Consider `CCNNC(=O)[C@@H]1[C@H](c2cc(OC)c(OC)c(OC)c2)c2cc3c(cc2[C@H](O)[C@H]1CO)OCO3`, for which the growth is 80.6% in assay [1]; -27.2% (active) in assay [2]; -26.9% (active) in assay [3]; 10.2% in assay [4]; 0.945% (active) in assay [5]; 6.02% (active) in assay [6]. Besides, the growth in assay [7] is -5.82% (active).
